# Data reported in the supplement of paper PMC8728848.
# The full list was thinned out, with the strongest signals kept by preference.
# What was measured:
# Assay in all cases: glycan array binding signal (z-score within array); higher = stronger binding
# [1] = test system: Neu5Ac(a2-6)GalNAc(b1-4)GlcNAc6S; conditions: glycan notation: IUPAC condensed, linker removed
# Summary of the method: (§1)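 Glycan array binding is given as a within-array Z-score, which can be read as non-binding when negative. The arrays, 3228 of them, came from the Consortium for Functional Glycomics database and were retained only where the protein sequence was available. Z-scores were averaged across arrays of the same protein sequence at different concentrations or buffers and across linkers.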
# [2] = test system: Neu5Ac(a2-8)Neu5Ac(a2-8)Neu5Ac(a2-3)Gal(b1-4)Glc; conditions: glycan notation: IUPAC condensed, linker removed
# Summary of the method: as §1
# [3] = test system: Neu5Ac9Ac(a2-6)Gal(b1-4)GlcNAc; conditions: glycan notation: IUPAC condensed, linker removed
# Summary of the method: as §1
# Neu5Ac(a2-6)GalNAc = conditions: glycan notation: IUPAC condensed, linker removed
# Summary of the method: as §1
# [4] = test system: Neu5Gc(a2-3)Gal(b1-4)GlcNAc; conditions: glycan notation: IUPAC condensed, linker removed
# Summary of the method: as §1
# [5] = test system: Neu5Ac(a2-6)GlcNAc(b1-4)GlcNAc; conditions: glycan notation: IUPAC condensed, linker removed
# Summary of the method: as §1
# [6] = test system: Neu5Ac(a2-8)Neu5Ac(a2-3)Gal(b1-3)GalNAc(b1-4)[Neu5Ac(a2-3)]Gal(b1-4)Glc; conditions: glycan notation: IUPAC condensed, linker removed; mutation: R125K
# Summary of the method: as §1
# [7] = test system: Neu5Ac(a2-8)Neu5Ac(a2-3)Gal(b1-4)GlcNAc; conditions: glycan notation: IUPAC condensed, linker removed; mutation: R125K
# Summary of the method: as §1
# [8] = test system: Neu5Ac9Ac(a2-3)Gal(b1-4)GlcNAc; conditions: glycan notation: IUPAC condensed, linker removed; mutation: R125K
# Summary of the method: as §1
# [9] = test system: Neu5Gc(a2-3)Gal(b1-3)[Fuc(a1-4)]GlcNAc; conditions: glycan notation: IUPAC condensed, linker removed; mutation: R125K
# Summary of the method: as §1
# [10] = test system: Neu5Gc(a2-3)Gal(b1-4)GlcNAc(b1-3)Gal(b1-4)GlcNAc(b1-2)Man(a1-3)[Neu5Gc(a2-3)Gal(b1-4)GlcNAc(b1-3)Gal(b1-4)GlcNAc(b1-2)Man(a1-6)]Man(b1-4)GlcNAc(b1-4)GlcNAc; conditions: glycan notation: IUPAC condensed, linker removed
# Summary of the method: as §1
# [11] = test system: Neu5Ac(a2-8)Neu5Ac(a2-3)Gal(b1-4)Glc; conditions: glycan notation: IUPAC condensed, linker removed
# Summary of the method: as §1
# [12] = test system: Neu5Ac(a2-8)Neu5Ac(a2-8)Neu5Ac(a2-3)[GalNAc(b1-4)]Gal(b1-4)Glc; conditions: glycan notation: IUPAC condensed, linker removed
# Summary of the method: as §1
# [13] = test system: Neu5Ac(a2-8)Neu5Ac(a2-3)[GalNAc(b1-4)]Gal(b1-4)Glc; conditions: glycan notation: IUPAC condensed, linker removed
# Summary of the method: as §1
# Neu5Ac(b2-6)GalNAc = conditions: glycan notation: IUPAC condensed, linker removed
# Summary of the method: as §1
# [14] = test system: Neu5Ac(a2-8)Neu5Ac(a2-8)Neu5Ac(a2-8)Neu5Ac(a2-3)[GalNAc(b1-4)]Gal(b1-4)Glc; conditions: glycan notation: IUPAC condensed, linker removed
# Summary of the method: as §1
# [15] = test system: Neu5Ac(a2-8)Neu5Ac(a2-8)Neu5Ac; conditions: glycan notation: IUPAC condensed, linker removed; mutation: D138V, E140I
# Summary of the method: as §1
# Sequence of PILRb (Mus musculus), Q2YSF2 (Q2YSF2 entry or part of it): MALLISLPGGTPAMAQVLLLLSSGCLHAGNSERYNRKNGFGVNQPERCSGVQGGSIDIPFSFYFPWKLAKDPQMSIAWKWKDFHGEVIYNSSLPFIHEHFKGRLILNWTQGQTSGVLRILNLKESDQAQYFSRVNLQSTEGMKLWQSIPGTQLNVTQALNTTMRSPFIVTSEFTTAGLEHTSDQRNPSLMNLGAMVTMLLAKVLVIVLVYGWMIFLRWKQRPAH
# Sequence of Neurocan (Homo sapiens), O14594 (O14594 other isoform, or with tags, fused parts or gaps): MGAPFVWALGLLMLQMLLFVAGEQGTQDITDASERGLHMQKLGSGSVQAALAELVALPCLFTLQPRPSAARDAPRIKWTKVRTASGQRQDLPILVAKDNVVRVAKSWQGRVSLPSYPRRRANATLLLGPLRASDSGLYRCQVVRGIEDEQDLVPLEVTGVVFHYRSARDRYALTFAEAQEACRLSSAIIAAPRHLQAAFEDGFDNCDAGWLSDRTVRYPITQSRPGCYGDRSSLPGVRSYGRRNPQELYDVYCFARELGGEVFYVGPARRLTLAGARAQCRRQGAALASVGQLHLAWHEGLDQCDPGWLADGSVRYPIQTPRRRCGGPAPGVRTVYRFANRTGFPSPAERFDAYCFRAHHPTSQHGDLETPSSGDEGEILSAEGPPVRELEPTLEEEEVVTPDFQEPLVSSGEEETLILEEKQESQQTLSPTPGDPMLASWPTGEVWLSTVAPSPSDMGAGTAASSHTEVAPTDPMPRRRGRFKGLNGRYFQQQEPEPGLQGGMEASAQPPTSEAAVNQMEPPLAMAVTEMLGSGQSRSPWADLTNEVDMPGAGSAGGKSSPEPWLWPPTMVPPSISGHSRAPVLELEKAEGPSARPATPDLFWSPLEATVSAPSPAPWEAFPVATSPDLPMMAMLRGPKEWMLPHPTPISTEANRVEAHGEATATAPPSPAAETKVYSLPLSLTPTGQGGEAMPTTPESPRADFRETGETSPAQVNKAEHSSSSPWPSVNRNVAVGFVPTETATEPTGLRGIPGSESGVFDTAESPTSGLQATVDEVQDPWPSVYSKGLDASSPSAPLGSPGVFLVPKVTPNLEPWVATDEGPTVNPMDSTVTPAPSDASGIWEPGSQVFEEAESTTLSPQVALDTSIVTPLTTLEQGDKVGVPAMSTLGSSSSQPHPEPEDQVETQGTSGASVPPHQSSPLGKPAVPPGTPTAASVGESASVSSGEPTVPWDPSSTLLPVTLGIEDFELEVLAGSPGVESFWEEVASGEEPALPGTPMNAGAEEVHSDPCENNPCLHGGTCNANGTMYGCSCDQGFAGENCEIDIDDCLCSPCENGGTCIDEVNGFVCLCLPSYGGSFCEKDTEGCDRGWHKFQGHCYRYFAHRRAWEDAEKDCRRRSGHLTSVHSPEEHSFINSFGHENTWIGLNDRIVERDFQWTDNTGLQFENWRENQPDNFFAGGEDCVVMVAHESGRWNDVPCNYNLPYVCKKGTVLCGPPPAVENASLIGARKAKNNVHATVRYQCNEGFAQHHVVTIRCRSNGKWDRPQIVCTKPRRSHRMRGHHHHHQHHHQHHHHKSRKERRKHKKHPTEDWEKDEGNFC
# Sequence of CHI3L1 (Homo sapiens), P36222 (P36222 whole entry): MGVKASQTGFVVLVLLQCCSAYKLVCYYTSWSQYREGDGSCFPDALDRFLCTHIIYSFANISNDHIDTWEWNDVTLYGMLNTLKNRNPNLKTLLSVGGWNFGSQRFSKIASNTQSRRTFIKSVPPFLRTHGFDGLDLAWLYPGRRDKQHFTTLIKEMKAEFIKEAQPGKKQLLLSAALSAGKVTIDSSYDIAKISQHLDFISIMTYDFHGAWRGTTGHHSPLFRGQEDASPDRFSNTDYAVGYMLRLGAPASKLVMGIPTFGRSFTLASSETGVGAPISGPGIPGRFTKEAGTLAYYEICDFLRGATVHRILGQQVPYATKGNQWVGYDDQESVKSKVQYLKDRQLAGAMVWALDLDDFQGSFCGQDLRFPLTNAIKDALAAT
# Sequence of Regenerating Gene IV (Homo sapiens), Q9BYZ8 (Q9BYZ8 whole entry, looked up): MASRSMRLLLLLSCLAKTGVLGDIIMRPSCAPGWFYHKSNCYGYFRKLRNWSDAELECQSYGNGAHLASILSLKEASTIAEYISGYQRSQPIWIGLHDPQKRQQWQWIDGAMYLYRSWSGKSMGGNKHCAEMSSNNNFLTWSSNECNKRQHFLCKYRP
# Sequence of Avaren (Actinomycete K97) (chain, as listed by the source): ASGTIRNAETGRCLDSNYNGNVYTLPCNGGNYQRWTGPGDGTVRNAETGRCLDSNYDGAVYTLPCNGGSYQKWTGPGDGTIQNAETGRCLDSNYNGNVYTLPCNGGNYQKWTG
# Sequence of SRLC (Mus musculus), Q8VIF6 (Q8VIF6 other isoform, or with tags, fused parts or gaps): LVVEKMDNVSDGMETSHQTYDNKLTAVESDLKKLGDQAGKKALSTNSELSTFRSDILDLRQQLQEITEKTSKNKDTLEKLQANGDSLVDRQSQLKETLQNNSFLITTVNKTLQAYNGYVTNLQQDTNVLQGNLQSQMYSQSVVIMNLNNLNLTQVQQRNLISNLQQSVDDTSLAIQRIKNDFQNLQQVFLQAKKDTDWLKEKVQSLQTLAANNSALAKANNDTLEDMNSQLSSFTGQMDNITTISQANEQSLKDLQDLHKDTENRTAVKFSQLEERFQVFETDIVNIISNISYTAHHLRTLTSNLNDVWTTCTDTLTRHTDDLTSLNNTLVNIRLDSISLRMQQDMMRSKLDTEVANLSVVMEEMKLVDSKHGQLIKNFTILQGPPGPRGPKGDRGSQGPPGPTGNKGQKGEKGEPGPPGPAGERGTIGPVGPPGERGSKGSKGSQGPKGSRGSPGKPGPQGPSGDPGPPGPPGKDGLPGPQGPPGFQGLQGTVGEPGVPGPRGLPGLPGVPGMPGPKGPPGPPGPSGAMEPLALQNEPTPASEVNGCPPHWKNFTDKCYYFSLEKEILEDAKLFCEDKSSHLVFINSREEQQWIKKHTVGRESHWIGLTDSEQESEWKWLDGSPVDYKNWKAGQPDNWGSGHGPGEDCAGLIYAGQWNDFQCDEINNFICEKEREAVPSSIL
# Sequence of C3b (Homo sapiens), P01024 (P01024 23-667): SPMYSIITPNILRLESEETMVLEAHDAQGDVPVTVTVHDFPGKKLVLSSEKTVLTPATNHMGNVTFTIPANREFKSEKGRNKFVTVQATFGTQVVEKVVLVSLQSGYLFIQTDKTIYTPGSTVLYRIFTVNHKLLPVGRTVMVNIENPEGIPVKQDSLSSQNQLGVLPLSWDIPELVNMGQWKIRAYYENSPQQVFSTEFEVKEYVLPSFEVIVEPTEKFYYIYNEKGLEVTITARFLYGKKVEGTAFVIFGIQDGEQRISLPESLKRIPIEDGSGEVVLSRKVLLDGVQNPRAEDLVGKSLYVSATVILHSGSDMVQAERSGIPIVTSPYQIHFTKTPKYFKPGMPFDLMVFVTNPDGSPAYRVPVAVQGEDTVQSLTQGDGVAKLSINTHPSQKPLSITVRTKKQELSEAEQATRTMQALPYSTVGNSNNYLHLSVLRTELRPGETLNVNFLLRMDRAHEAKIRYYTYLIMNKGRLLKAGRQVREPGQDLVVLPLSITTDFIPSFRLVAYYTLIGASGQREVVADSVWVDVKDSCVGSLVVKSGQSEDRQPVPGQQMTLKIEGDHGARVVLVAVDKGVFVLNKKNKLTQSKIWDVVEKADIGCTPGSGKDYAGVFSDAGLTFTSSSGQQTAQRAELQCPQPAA
# Sequence of 6RG (Lolium perenne), B9U140 (B9U140 entry or part of it): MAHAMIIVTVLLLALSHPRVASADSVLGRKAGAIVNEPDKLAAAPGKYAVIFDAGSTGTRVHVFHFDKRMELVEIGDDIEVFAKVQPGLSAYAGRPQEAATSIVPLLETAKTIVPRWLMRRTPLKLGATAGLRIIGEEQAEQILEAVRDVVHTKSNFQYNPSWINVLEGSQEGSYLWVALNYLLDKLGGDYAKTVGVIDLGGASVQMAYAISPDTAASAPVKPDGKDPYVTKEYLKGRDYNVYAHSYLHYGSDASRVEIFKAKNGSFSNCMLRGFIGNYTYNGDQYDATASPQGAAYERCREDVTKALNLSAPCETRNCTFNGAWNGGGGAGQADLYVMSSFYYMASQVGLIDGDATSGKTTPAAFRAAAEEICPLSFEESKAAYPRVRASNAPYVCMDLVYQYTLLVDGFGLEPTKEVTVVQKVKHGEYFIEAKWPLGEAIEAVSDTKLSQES
# Sequence of CHT (Homo sapiens) (chain, as listed by the source): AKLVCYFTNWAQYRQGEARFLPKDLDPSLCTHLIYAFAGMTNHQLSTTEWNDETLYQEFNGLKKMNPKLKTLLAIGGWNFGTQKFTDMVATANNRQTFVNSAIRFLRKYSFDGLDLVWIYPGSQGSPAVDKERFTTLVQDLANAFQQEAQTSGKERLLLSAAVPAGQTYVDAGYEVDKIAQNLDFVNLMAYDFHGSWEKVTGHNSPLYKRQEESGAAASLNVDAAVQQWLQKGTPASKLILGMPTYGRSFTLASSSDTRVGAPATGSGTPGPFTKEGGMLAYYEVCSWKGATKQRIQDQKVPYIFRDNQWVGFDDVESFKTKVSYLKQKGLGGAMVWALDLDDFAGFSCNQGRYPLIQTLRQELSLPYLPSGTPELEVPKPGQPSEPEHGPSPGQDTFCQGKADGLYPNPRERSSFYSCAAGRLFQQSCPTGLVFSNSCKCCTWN
substance,measurement,setting,value
"CHI3L1 (Homo sapiens), P36222",glycan array binding signal (z-score),[1],-0.113
same,glycan array binding signal (z-score),[2],-0.11
MpAFP RI GFP (Marinomonas primoryensis),glycan array binding signal (z-score),[1],-0.16
same,glycan array binding signal (z-score),[3],-0.772
"Neurocan (Homo sapiens), O14594",glycan array binding signal (z-score),Neu5Ac(a2-6)GalNAc,0.364
same,glycan array binding signal (z-score),[4],-0.18
"PILRb (Mus musculus), Q2YSF2",glycan array binding signal (z-score),[5],-0.085
same,glycan array binding signal (z-score),[2],-0.167
"Siglec-8 (Homo sapiens), Q9NYZ4",glycan array binding signal (z-score),[6],-0.164
same,glycan array binding signal (z-score),[7],-0.473
same,glycan array binding signal (z-score),[8],-0.109
same,glycan array binding signal (z-score),[9],-0.465
same,glycan array binding signal (z-score),[10],0.025
same,glycan array binding signal (z-score),[4]; mutation: R125K,-0.109
"Regenerating Gene IV (Homo sapiens), Q9BYZ8",glycan array binding signal (z-score),[11],0.532
same,glycan array binding signal (z-score),[12],-0.332
"SRLC (Mus musculus), Q8VIF6",glycan array binding signal (z-score),[11],-0.188
Avaren (Actinomycete K97),glycan array binding signal (z-score),[13],-0.117
same,glycan array binding signal (z-score),Neu5Ac(b2-6)GalNAc,-0.14
"C3b (Homo sapiens), P01024",glycan array binding signal (z-score),[14],-0.102
CHT (Homo sapiens),glycan array binding signal (z-score),[15],-0.166
"6RG (Lolium perenne), B9U140",glycan array binding signal (z-score),[3],2.52
